Growth data for 13 molecules are collected here from PubChem BioAssay (NCI).

SMILES strings stand for the structures. About 83,000 compounds went through this panel and 20% of them were active in at least one assay; those are over-represented in the sample as a whole.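 Single-dose data. Exposure time 48 hours. Values below 10 considered active.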 A number with no mark means an inactive call. Activity calls are given as the source filed them.

Test systems include SK-MEL-2 melanoma; EKVX NSCLC; SN12C renal; UO-31 renal; TK-10 renal; ACHN renal; A498 renal; CCRF-CEM leukemia; MOLT-4 leukemia; SR leukemia.
Holding throughout (assay): NCI-60 one-dose screen, 48 h (100 = growth as untreated, 0 = no growth, -100 = all killed)
Common to all, as to details: 10 µM unless noted

As for `C=C1C(=O)O[C@H]2[C@H]1CC/C(COC(=O)c1c[nH]c3ccccc13)=C\CC[C@@]1(C)O[C@@H]21`, the growth in the assay with SK-MEL-2 melanoma is -41.3% (active); in the assay with EKVX NSCLC, -73.3% (active); with SN12C renal, -46.5% (active); in the assay with UO-31 renal, -97.6% (active); in the assay on TK-10 renal, -87% (active); with ACHN renal, -77.8% (active). Also, the growth in the assay with A498 renal is -96.3% (active); in the assay with CCRF-CEM leukemia, -0.836% (active); in the assay with MOLT-4 leukemia, -1.78% (active); in the assay with SR leukemia, -9.87% (active).

Take `Cc1cc(C)c(NC(=O)c2sc3nc4c(cc3c2N)CCCCCC4)c(C)c1`: the growth is 34.6% in the assay on SK-MEL-2 melanoma; 67.8% in the assay with EKVX NSCLC; 68.3% in the assay with SN12C renal; 67.3% in the assay on UO-31 renal; 74.2% in the assay on TK-10 renal; 72.4% in the assay on ACHN renal. Also, the growth in the assay on A498 renal was 19.9%; in the assay on CCRF-CEM leukemia, 32.8%; in the assay with MOLT-4 leukemia it was 36.3%; in the assay on SR leukemia, 23.3%.

`NC(=O)c1ccc(C2C3=C(CCCC3=O)OC3=C2C(=O)c2ccccc2C3=O)cc1` (stereo not given): the growth is 20.6% with SK-MEL-2 melanoma; 24.6% in the assay with EKVX NSCLC; -3.43% (active) with SN12C renal; 90.6% in the assay on UO-31 renal; 98.2% with TK-10 renal; 27.9% with ACHN renal. For the same molecule, the growth in the assay with A498 renal is 131%; in the assay with CCRF-CEM leukemia, 15%; in the assay with MOLT-4 leukemia it was -17.4% (active); with SR leukemia it was 8.38% (active).

As to `COc1ccc(/C=C/C(=O)c2ccc(NC(=O)CSc3nnc(-c4ccc(OC)c(OC)c4)n3-c3ccccc3)cc2)cc1`, the growth is 74.7% in the assay on SK-MEL-2 melanoma; 66% with EKVX NSCLC; 40.5% in the assay with SN12C renal; -81.3% (active) in the assay on UO-31 renal; 101% with TK-10 renal; 59.9% in the assay with ACHN renal. Also, the growth in the assay on A498 renal was 93.5%; in the assay with CCRF-CEM leukemia, -20.9% (active); with MOLT-4 leukemia it was 10.8%; with SR leukemia, -38.2% (active).

As to `CCOCCc1c(O)nc(SC)[nH]c1=O`, the growth with SK-MEL-2 melanoma is -28.8% (active); in the assay with EKVX NSCLC, 121%; with SN12C renal, 92.6%; with UO-31 renal it was 83.9%; in the assay with TK-10 renal, 122%; in the assay on ACHN renal, 108%. Moreover, the growth in the assay with A498 renal was 85.7%; in the assay with CCRF-CEM leukemia it was 113%; in the assay with MOLT-4 leukemia it was 116%; in the assay with SR leukemia it was 112%.

As to `Nc1ccccc1NC(=O)c1ccc(CSc2nc(N3CCOCC3)c3cccn3n2)cc1`, the growth is -28.9% (active) in the assay with SK-MEL-2 melanoma; 25.8% in the assay on EKVX NSCLC; 16.6% with SN12C renal; -24.8% (active) in the assay on UO-31 renal; -10.7% (active) in the assay with TK-10 renal; 16.3% in the assay on ACHN renal. Moreover, the growth with A498 renal is -12.1% (active); in the assay with CCRF-CEM leukemia, 5.4% (active); in the assay on MOLT-4 leukemia, 1.08% (active); in the assay on SR leukemia it was 13.4%.

As to `COC(=O)c1ccc2c(c1)n(Cc1ccc3ccccc3c1)c[n+]2Cc1ccc2ccccc2c1`, the growth was 5.59% (active) with SK-MEL-2 melanoma; 71% with EKVX NSCLC; 38.4% in the assay with SN12C renal; 83.6% in the assay with UO-31 renal; 49.1% in the assay with TK-10 renal; 99% in the assay on ACHN renal. For the same molecule, the growth in the assay on A498 renal was 80.5%; with CCRF-CEM leukemia, 27.5%; with MOLT-4 leukemia it was 29.2%; in the assay with SR leukemia, -37.1% (active).

Turning to `Cc1ccc(C(=O)O)o1`, the growth in the assay on SK-MEL-2 melanoma is 96.1%; in the assay with EKVX NSCLC, 104%; in the assay with SN12C renal, 110%; in the assay on UO-31 renal it was 95.4%; in the assay on TK-10 renal it was 96.9%; with ACHN renal, 111%. In addition, the growth in the assay on A498 renal is 108%; with CCRF-CEM leukemia, 115%; with MOLT-4 leukemia, 101%; in the assay on SR leukemia, 116%.

Regarding `O=C(Nc1nc2ccc(C(F)(F)F)cc2s1)c1cc(Cl)ccc1O`, the growth in the assay with SK-MEL-2 melanoma is -11.4% (active); in the assay on EKVX NSCLC, -1.23% (active); in the assay with SN12C renal, 9.78% (active); with UO-31 renal, 7.2% (active); in the assay with TK-10 renal, 4.94% (active); with ACHN renal it was 2.6% (active). In addition, the growth in the assay with A498 renal was -26.8% (active); with CCRF-CEM leukemia it was 15%; in the assay on MOLT-4 leukemia, 1.46% (active); with SR leukemia, 0.767% (active).

`COc1cc(C2=NN(C(C)=O)C(c3cccc(Nc4ccnc5cc(C(F)(F)F)ccc45)c3)C2)cc(OC)c1OC` (stereo not given): the growth was 81.4% in the assay with SK-MEL-2 melanoma; 52.2% in the assay with EKVX NSCLC; 64.3% in the assay with SN12C renal; 35.8% in the assay on UO-31 renal; 58.3% in the assay on TK-10 renal; 58.5% with ACHN renal. The growth in the assay with A498 renal is 60.3%; in the assay with CCRF-CEM leukemia, 44%; with MOLT-4 leukemia it was 22.3%; in the assay on SR leukemia it was 29%.

For `Cc1[nH]c(N=Nc2ccccc2)nc1N=Nc1ccccc1`, the growth with SK-MEL-2 melanoma is 39.8%; in the assay on EKVX NSCLC it was 20.5%; in the assay on SN12C renal, 39.2%; in the assay with UO-31 renal, -22% (active); with TK-10 renal, 13.1%; with ACHN renal it was 7.3% (active). The growth with A498 renal was 35%; with CCRF-CEM leukemia, -24.1% (active); in the assay on MOLT-4 leukemia, 13.8%; in the assay on SR leukemia it was 23.1%.

As to `C#C[C@@]1(O)[C@@H](CO)O[C@@H](n2ccc3c(N)ncnc32)[C@@H]1O`, the growth in the assay with SK-MEL-2 melanoma is -8.72% (active); in the assay with EKVX NSCLC, -4.75% (active); with SN12C renal it was -12.3% (active); with UO-31 renal, -14.7% (active); in the assay on TK-10 renal, 3.25% (active); in the assay on ACHN renal it was 3.47% (active). Moreover, the growth in the assay on A498 renal is -53.2% (active); with CCRF-CEM leukemia it was 13.3%; in the assay with MOLT-4 leukemia it was -1.22% (active); with SR leukemia it was 12.1%.

For `COc1ccc(-c2[nH]c3ccc(OC)cc3c2C=C(C#N)C#N)cc1`, the growth is 34.3% with SK-MEL-2 melanoma; 36.5% in the assay with EKVX NSCLC; 63.1% with SN12C renal; 50.1% with UO-31 renal; 70.4% in the assay with TK-10 renal; 63.9% in the assay on ACHN renal. In addition, the growth in the assay on A498 renal is 52.6%; with CCRF-CEM leukemia, 11.1%; in the assay on MOLT-4 leukemia it was 27.3%; with SR leukemia, -3.05% (active).
